Holding throughout (assay): DAPPL (digital affinity profiling via proximity ligation, sequencing); 10 mM Tris-HCl pH 7.5, 50 mM NaCl, 1 mM DTT, 4% glycerol, room temperature, 30 min; GST-TFs on glutathione beads, 16-mer random dsDNA library, 0.1% formaldehyde crosslink after washing; high values mean tight binding
Test [1] addresses T1, FLI1 (Homo sapiens, UniProt Q01543 1-452).
T1 sequence: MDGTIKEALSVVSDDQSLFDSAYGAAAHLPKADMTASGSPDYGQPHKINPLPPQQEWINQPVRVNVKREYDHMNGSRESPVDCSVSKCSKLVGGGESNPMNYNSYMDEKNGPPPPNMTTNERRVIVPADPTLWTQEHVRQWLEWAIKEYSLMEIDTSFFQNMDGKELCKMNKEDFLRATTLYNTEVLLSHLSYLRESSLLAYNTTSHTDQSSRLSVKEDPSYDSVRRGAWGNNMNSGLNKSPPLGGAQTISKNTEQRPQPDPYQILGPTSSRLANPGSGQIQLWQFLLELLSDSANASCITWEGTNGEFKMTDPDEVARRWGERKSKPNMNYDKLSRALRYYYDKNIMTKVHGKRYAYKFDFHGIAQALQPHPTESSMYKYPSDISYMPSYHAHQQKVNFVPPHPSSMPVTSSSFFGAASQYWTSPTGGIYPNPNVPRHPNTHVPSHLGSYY
As to conditions: protein: recombinant; tags: N-terminal GST; dsDNA, one strand shown. In outline: (§1)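 The binding signal reported is, for every hexamer, its read frequency for a factor over its read frequency for the tag-only sample. Reads came from pools of yeast-expressed, GST-fused human transcription factors on glutathione beads, barcoded with DNA and mixed with that sample, which were incubated with 200 nmole of a random double-stranded 16-mer DNA library in Tris/NaCl/DTT/glycerol buffer at room temperature for 30 min. After washing, the pools were crosslinked with 0.1% formaldehyde, proximity-ligated with BsaI/T4 ligase for 1 h at 37 °C, PCR-amplified and sequenced on an Illumina NextSeq500.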

Test [2] deals with T2, ELK1 (Homo sapiens, UniProt P19419 1-428).
T2 sequence: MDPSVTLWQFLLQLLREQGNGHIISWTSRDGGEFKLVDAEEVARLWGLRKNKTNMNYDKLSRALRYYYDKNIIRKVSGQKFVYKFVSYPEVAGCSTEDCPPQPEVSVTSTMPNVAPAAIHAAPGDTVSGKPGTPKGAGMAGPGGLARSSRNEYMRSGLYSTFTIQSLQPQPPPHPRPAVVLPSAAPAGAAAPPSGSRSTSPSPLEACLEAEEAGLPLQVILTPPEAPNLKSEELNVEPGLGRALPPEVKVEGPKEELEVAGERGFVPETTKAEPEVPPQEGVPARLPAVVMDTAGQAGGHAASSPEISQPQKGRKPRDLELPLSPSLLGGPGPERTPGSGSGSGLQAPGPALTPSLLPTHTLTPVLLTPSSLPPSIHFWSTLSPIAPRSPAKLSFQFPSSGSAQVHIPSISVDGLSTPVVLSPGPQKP
As to conditions: protein: recombinant; tags: N-terminal GST; dsDNA, one strand shown. An outline of the steps: as §1

Test [3] concerns the target T3, GABPA (Homo sapiens, UniProt Q06546 1-454).
T3 sequence: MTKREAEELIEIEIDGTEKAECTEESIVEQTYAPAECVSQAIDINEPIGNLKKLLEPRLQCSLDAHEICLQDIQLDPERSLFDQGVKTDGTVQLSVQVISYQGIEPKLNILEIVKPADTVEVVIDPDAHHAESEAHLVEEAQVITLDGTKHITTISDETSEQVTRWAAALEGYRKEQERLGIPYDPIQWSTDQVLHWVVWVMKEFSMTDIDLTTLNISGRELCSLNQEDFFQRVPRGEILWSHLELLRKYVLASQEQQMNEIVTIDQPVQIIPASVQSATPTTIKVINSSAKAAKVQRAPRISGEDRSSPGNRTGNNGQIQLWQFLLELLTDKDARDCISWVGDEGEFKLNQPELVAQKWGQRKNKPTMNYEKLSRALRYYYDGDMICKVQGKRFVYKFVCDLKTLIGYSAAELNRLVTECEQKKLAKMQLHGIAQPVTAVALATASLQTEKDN
As to conditions: protein: recombinant; tags: N-terminal GST; dsDNA, one strand shown. In outline: as §1

In test [4] the target is T4, ERG (Homo sapiens, UniProt P11308 1-479).
T4 sequence: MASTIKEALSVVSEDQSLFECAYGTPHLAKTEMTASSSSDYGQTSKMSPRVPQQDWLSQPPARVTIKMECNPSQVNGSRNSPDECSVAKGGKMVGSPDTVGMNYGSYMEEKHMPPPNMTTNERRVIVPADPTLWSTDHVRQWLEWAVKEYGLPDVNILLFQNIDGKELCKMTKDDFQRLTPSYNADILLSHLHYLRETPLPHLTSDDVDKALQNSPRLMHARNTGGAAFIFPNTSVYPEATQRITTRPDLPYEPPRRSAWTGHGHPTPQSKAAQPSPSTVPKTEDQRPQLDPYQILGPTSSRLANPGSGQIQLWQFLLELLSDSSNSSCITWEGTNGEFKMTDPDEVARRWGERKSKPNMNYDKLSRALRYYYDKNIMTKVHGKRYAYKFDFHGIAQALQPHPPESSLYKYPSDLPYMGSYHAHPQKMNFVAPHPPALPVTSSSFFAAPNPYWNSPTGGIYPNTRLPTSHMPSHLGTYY
As to conditions: protein: recombinant; tags: N-terminal GST; dsDNA, one strand shown. In outline:
as §1

Test [5] has as its target ELF1 (Homo sapiens, UniProt P32519 1-619). As to conditions: protein: recombinant; tags: N-terminal GST; dsDNA, one strand shown. An outline of the steps:
as §1

The target of test [6] is T5, EHF (Homo sapiens, UniProt Q9NZC4 1-300).
T5 sequence: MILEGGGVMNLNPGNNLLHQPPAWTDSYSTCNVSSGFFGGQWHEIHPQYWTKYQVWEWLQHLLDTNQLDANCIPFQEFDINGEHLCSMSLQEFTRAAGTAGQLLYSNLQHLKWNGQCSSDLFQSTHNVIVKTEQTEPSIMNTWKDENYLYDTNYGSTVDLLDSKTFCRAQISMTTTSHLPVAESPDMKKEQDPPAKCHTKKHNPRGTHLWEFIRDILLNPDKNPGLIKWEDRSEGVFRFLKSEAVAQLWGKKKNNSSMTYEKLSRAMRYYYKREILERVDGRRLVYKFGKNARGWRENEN
As to conditions: protein: recombinant; tags: N-terminal GST; dsDNA, one strand shown. An outline of the steps:
as §1

In test [7] the target is SPI1 (Homo sapiens, UniProt P17947 1-270). The note with it: protein: recombinant; tags: N-terminal GST; dsDNA, one strand shown. In outline:
as §1

The target of test [8] is SPIB (Homo sapiens, UniProt Q01892 1-262). As to conditions: protein: recombinant; tags: N-terminal GST; dsDNA, one strand shown. In outline:
as §1

For test [9], the target named is T6, ELK3 (Homo sapiens, UniProt P41970 1-407).
T6 sequence: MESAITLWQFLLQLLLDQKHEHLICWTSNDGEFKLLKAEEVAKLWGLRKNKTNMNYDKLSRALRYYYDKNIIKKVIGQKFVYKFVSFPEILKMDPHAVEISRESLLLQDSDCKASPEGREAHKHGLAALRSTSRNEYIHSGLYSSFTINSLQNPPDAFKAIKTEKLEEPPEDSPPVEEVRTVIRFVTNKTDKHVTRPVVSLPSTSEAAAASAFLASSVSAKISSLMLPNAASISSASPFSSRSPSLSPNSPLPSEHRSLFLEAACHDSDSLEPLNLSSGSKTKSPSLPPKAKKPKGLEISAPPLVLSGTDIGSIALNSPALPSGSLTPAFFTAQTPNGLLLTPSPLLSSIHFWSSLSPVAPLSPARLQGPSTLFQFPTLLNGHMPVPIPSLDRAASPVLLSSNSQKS
As to conditions: protein: recombinant; tags: N-terminal GST; dsDNA, one strand shown. An outline of the steps:
as §1

Test [10] addresses T7, FEV (Homo sapiens, UniProt Q99581 1-238).
T7 sequence: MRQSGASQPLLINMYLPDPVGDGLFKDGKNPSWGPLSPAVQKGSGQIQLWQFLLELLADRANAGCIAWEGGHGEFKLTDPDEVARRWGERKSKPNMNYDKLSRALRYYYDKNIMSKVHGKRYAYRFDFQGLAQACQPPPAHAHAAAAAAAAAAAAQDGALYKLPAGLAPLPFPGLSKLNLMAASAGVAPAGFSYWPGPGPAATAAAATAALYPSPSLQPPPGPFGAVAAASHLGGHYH
The note with it: protein: recombinant; tags: N-terminal GST; dsDNA, one strand shown. In outline: as §1

For test [11], the target named is ETV5 (Homo sapiens, UniProt P41161 1-510). As to conditions: protein: recombinant; tags: N-terminal GST; dsDNA, one strand shown. In outline: as §1
Test [12] has as its target HSF1 (Homo sapiens, UniProt Q00613 1-529). As to conditions: protein: recombinant; tags: N-terminal GST; chain copies: 3; dsDNA, one strand shown. In outline:
as §1

For test [13], the target named is T8, SPIC (Homo sapiens, UniProt Q8N5J4 1-248).
T8 sequence: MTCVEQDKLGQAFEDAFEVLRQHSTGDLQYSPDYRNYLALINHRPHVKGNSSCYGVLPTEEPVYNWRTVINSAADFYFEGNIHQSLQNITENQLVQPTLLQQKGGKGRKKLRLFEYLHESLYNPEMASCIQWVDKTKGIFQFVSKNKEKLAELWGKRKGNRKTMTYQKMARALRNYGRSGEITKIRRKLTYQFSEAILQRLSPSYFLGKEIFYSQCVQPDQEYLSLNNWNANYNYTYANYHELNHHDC
The note with it: protein: recombinant; tags: N-terminal GST; dsDNA, one strand shown. In outline:
as §1

In test [14] the target is ELF4 (Homo sapiens, UniProt Q99607 1-663). The note with it: protein: recombinant; tags: N-terminal GST; dsDNA, one strand shown. An outline of the steps:
as §1

The target of test [15] is T9, ELK4 (Homo sapiens, UniProt P28324-2 1-405).
T9 sequence: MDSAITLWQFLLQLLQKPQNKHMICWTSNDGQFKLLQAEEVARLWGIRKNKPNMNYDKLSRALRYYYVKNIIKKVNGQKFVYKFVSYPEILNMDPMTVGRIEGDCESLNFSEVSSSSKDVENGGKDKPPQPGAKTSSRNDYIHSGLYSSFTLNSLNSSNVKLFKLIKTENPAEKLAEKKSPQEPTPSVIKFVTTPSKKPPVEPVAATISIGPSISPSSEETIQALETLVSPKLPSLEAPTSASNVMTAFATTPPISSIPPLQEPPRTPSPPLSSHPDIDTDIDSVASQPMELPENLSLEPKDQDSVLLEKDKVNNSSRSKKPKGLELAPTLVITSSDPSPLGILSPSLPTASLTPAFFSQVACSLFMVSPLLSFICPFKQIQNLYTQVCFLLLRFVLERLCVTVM
The note with it: protein: recombinant; tags: N-terminal GST; dsDNA, one strand shown. An outline of the steps:
as §1

In test [16] the target is T10, ETV2 (Homo sapiens, UniProt O00321 1-342).
T10 sequence: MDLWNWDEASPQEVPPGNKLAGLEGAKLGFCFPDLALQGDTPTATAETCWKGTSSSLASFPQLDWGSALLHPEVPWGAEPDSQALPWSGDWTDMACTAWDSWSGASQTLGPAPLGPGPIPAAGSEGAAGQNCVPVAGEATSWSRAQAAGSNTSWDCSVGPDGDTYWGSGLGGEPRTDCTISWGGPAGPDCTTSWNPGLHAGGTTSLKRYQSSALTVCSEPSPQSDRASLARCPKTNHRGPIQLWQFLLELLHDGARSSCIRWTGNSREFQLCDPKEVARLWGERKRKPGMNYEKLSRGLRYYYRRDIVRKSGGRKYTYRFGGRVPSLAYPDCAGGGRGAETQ
The note with it: protein: recombinant; tags: N-terminal GST; dsDNA, one strand shown. In outline: as §1

The target in test [17] is CRX (Homo sapiens, UniProt O43186 1-299). The note with it: protein: recombinant; tags: N-terminal GST; dsDNA, one strand shown. An outline of the steps: as §1
The target of test [18] is ETV1 (Homo sapiens, UniProt P50549 1-477). As to conditions: protein: recombinant; tags: N-terminal GST; dsDNA, one strand shown. An outline of the steps: as §1
Chain of ETV1 (P50549 whole entry): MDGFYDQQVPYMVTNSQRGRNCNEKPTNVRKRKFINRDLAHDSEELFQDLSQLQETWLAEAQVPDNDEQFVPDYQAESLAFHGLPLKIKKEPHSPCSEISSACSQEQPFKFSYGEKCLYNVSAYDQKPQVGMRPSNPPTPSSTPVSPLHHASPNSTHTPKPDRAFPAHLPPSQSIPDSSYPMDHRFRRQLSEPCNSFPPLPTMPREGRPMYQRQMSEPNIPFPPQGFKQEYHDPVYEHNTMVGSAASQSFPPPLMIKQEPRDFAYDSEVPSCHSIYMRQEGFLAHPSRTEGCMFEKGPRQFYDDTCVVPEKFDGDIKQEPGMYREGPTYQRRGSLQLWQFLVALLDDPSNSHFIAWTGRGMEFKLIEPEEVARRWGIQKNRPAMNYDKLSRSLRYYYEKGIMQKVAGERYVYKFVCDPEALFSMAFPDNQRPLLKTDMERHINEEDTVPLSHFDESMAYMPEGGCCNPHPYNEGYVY

Chain of CRX (O43186 whole entry): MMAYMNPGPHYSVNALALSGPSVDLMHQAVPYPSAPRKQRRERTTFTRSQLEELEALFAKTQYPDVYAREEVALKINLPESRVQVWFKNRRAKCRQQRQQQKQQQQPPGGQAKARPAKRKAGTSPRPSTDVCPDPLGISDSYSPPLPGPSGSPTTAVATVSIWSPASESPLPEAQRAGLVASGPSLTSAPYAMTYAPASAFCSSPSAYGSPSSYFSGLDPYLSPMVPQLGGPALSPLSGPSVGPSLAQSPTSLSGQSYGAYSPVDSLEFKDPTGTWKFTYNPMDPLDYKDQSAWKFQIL
Chain of ETV5 (P41161 whole entry): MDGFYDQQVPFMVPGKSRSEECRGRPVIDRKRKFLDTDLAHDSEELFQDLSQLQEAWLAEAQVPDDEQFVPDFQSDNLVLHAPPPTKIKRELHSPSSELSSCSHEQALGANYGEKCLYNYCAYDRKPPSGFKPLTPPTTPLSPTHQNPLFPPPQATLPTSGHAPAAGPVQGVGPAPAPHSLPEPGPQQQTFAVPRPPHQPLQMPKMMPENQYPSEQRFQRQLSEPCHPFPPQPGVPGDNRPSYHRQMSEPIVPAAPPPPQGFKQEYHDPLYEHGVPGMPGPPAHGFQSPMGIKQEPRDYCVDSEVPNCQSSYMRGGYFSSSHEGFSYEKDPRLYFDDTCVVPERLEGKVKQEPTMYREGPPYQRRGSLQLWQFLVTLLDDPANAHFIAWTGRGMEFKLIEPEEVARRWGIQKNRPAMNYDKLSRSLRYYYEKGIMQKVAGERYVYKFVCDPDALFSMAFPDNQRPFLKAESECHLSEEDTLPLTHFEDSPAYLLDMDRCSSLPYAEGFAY
Chain of SPIB (Q01892 whole entry): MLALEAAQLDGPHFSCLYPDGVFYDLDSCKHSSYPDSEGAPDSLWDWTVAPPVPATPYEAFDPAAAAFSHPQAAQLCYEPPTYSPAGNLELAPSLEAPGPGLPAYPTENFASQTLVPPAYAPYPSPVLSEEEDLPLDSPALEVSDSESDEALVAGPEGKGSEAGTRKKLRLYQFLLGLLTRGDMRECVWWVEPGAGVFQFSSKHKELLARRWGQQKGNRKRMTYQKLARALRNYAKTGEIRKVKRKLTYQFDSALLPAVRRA
Chain of HSF1 (Q00613 whole entry): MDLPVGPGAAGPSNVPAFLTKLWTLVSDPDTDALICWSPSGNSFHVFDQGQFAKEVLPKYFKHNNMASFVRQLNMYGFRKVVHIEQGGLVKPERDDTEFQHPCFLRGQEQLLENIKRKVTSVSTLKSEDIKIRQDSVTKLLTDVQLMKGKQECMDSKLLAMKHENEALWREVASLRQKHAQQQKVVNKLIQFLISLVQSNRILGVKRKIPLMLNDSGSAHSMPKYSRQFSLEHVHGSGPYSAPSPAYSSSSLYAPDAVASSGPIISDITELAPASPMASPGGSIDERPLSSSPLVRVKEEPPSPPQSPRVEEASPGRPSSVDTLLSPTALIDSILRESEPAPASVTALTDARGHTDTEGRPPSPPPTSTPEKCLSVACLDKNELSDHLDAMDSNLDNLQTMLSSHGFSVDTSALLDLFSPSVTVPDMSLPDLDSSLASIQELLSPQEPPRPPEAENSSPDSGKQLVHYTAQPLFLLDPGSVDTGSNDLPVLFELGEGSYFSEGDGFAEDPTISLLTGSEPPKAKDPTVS
Chain of ELF4 (Q99607 whole entry): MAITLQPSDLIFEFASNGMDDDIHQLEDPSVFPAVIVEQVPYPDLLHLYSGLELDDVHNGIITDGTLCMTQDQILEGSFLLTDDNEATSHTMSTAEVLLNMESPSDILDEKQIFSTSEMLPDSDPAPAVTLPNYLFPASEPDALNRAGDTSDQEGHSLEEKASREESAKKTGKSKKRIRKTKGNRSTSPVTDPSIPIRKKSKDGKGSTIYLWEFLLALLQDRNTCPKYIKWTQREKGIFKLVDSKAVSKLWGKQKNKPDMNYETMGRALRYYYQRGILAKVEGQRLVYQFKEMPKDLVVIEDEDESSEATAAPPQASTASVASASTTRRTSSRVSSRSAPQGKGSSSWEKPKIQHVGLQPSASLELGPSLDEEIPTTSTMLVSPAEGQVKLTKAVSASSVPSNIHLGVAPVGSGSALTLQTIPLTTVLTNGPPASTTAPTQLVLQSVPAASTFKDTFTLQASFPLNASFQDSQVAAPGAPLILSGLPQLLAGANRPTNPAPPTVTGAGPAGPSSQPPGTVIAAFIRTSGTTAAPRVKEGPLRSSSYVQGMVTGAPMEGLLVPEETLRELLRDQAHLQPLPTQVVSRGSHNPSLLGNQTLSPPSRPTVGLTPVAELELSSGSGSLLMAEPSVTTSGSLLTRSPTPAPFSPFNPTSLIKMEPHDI
Chain of ELF1 (P32519 whole entry): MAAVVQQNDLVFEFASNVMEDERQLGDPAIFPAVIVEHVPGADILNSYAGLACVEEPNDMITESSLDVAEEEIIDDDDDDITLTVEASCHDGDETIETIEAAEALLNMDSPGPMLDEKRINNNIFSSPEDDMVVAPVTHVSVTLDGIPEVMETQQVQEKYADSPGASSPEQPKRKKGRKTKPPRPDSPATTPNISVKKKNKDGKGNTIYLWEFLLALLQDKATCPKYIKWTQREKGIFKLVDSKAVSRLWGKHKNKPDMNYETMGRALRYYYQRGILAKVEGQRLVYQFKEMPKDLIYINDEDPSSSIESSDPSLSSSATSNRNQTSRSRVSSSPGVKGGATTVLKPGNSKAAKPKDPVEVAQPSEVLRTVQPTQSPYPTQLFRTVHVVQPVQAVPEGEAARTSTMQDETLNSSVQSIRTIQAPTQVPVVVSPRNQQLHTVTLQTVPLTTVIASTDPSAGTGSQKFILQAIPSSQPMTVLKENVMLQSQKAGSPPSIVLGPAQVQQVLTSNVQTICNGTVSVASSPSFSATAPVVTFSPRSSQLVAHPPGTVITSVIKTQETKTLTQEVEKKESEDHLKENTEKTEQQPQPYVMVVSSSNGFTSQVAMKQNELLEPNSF

For the sequence TTTTAG, the binding signal in test [1] was 1.2 fold enrichment (6-mer frequency, TF over GST control); in [2], 1.07 fold enrichment (6-mer frequency, TF over GST control); in test [3] it was 1.19 fold enrichment (6-mer frequency, TF over GST control); in test [4], 1.19 fold enrichment (6-mer frequency, TF over GST control); in [5], 1.21 fold enrichment (6-mer frequency, TF over GST control); in test [6], 1.12 fold enrichment (6-mer frequency, TF over GST control). Further, the binding signal was 1.15 fold enrichment (6-mer frequency, TF over GST control) in test [7]; 1.3 fold enrichment (6-mer frequency, TF over GST control) in test [8]; 1.16 fold enrichment (6-mer frequency, TF over GST control) in [9]; 1.14 fold enrichment (6-mer frequency, TF over GST control) in test [10]; 1.09 fold enrichment (6-mer frequency, TF over GST control) in test [11]; 1.19 fold enrichment (6-mer frequency, TF over GST control) in test [12]. Further, the binding signal in [13] was 1.13 fold enrichment (6-mer frequency, TF over GST control); in [14] it was 1.24 fold enrichment (6-mer frequency, TF over GST control); in test [15], 1.1 fold enrichment (6-mer frequency, TF over GST control); in test [16], 1.13 fold enrichment (6-mer frequency, TF over GST control); in test [17], 1.48 fold enrichment (6-mer frequency, TF over GST control); in [18] it was 1.19 fold enrichment (6-mer frequency, TF over GST control).

These data come from article PMC7862700, “An all-to-all approach to the identification of sequence-specific readers for epigenetic DNA modifications on cytosine”.
